Experimental data: PubChem BioAssay AID1362 (SRMLSC, 2008)
The campaign covered roughly 190,000 compounds. About 4,000 (2.1%) were called active. Rule as the data show it: active = inhibition above about 58%; inactive = the rest, inconclusive results apart; tested in S. cerevisiae. The sample as a whole holds a higher share of actives than the screen did.

Assay: growth inhibition of WT strain, primary screen, mitochondrial fusion inhibitor project, WT and mutant strains, chemical genetic (AID 1362)
Conditions: mitochondrial fusion phenotypic screen, at 10 µM
[1] = WT strain, growth inhibition, stronger effect = higher value

| SMILES | inhibition [1] | inhibition (mutant strain inhibition) [%] |
| --- | --- | --- |
| O=C(c1ccc(-c2ccccc2)cc1)C1CCCN(C(=O)c2cncs2)C1 (stereo not given) | -57.9% (inactive) | 9.01 |
| CCCCc1cc2c(s1)CCCC/C2=N/O | 63.2% (active) | 6.26 |
| O=C(N/N=C/c1ccccn1)c1ccc(S(=O)(=O)N2CCCCCC2)cc1 | 2.23% (inactive) | 0.85 |
| CC(O)CNCCOc1cccc(Oc2ccccc2)c1 (stereo not given) | -0.49% (inactive) | 17.6 |
| CS(=O)(=O)N(CC(=O)N1CCN(Cc2ccc3c(c2)OCO3)CC1)c1ccc2c(c1)OCO2 | -12% (inactive) | -4.62 |
| COc1cccc(N(CC(=O)Nc2cccc(N(C)S(C)(=O)=O)c2)S(C)(=O)=O)c1 | -5.64% (inactive) | 2.31 |
| CC(C)N1C(=S)SC(C)(C)C1n1oc(=O)n(-c2ccc(Cl)c(Cl)c2)c1=O (stereo not given) | 76.3% (active) | 19.9 |
| c1ccc2c(c1)OCC(c1nn3cnnc3s1)O2 (stereo not given) | 15.5% (inactive) | 14.4 |
| COc1ccc(Nc2cc(C)nc(-n3nc(C)cc3C)n2)cc1 | 76.8% (active) | 68.7 |
| O=C(Nc1ccccc1)/C(=C/c1ccc([N+](=O)[O-])cc1)NC(=O)c1ccccc1 | -0.76% (inactive) | -8.51 |
| O=S(=O)(O)c1nc2ccccc2n1Cc1ccc(Cl)cc1Cl | 18.7% (inactive) | 26 |
| C/C(=N\NC(=S)NCc1ccccc1)C1CCCCC1 | 47.2% (inactive) | 53.3 |
| O=C(/C=C/c1ccc(F)cc1)NCCNC(=O)/C=C/c1ccc(F)cc1 | 8.8% (inactive) | -17 |
| Cc1cc2ncn(CCCCOc3ccccc3)c2cc1C | 62.5% (active) | 44.6 |
| CC(C)(CNCC(O)c1ccccc1)N1CCOCC1 (stereo not given) | 64% (active) | 5.08 |
| C/C(=C\C(=O)c1ccccc1)Nc1cccc(O)c1 | 85.2% (active) | 17.2 |
| COCCn1c(CN(Cc2ccccc2)Cc2ccccc2)nc2c1c(=O)n(C)c(=O)n2C | 13% (inactive) | -1.28 |
| NS(=O)(=O)c1ccc(N2C(=O)C3C4CC(C(Br)C4Br)C3C2=O)cc1 (stereo not given) | -2.55% (inactive) | -12.2 |
| CCCNC(=O)Nc1ccccc1C(=O)Nc1ccc(OC)cc1 | -0.69% (inactive) | -0.17 |
| CCn1nccc1C(=O)Nc1ccc(S(=O)(=O)NC23CC4CC(CC(C4)C2)C3)cc1 | 64% (active) | -11.7 |
| CC(C)c1nc(CNC(=O)CC2C(=O)NCCN2Cc2ccoc2)cs1 (stereo not given) | 1.8% (inactive) | 0.76 |
| COC(=O)C1=C(Nc2ccc(C)cc2)C=C(C)C(C(=O)OC)C1c1ccc(F)cc1 (stereo not given) | 72.8% (active) | -7.13 |

| SMILES | inhibition [1] | inhibition (mutant strain inhibition) [%] |
| --- | --- | --- |
| C/C(=N/NC(=O)c1ccc(Br)o1)c1ccc(C)o1 | -7.01% (inactive) | -8.07 |
| CCOC(=O)c1ccc[n+](CC(=O)Nc2ccccc2OC(F)F)c1 | -21.9% (inactive) | -5.87 |
| Cc1cc(C)c(C#N)c(SCC(=O)Nc2ccccc2)n1 | 9.11% (inactive) | -9.66 |
| O=C(Nc1ccnc(-c2ccncc2)n1)c1cccs1 | -10.3% (inactive) | 11 |
| Cc1cc(=O)oc(C)c1C(=O)NCCN(C)Cc1ccccc1 | -0.58% (inactive) | 11.8 |
| CC(C)NC(=S)N1CCN(C(c2ccccc2)c2ccccc2)CC1 | 64.7% (active) | 29.4 |
| Cc1c(Cl)cccc1NC(=O)CC1SC(=NCC2CCCO2)NC1=O (stereo not given) | -15.1% (inactive) | 19 |
| COCCNC(=S)N(Cc1cccnc1)Cc1ccc(OC)c(OC)c1 | 0.04% (inactive) | 0 |
| CSCc1cc(N2CCOCC2)nc(SCc2ccc(Cl)cc2Cl)n1 | 79.1% (active) | 52.8 |
| O=C(O)CCC(=O)NCc1ccc2[nH]c3c(c2c1)CCCC3 | 16.4% (inactive) | 10.2 |
| Cc1cc(-c2csc(N)n2)c(C)n1Cc1ccccc1 | 12% (inactive) | 5.79 |
| COC(=O)c1c(C)[nH]c(C)c1-c1ccc([N+](=O)[O-])cc1 | 53% (inactive) | 55.8 |
| c1ccc(-c2cc3c(NCC4COc5ccccc5O4)ncnc3s2)cc1 (stereo not given) | 82% (active) | 45.9 |
| Cc1cc(C)cc(NC(=O)CSc2ccccc2)c1 | -4.46% (inactive) | -13.2 |
| C=CCNC(=S)NNC(=O)COc1c(Cl)cc(Cl)cc1Cl | 67.1% (active) | 29.7 |
| O=C1COc2ccc(NC(=O)N3CCN(c4ccc(F)cc4)CC3)cc2N1 | 74.7% (active) | 0.98 |
| Cc1cnc(C(=O)OCC(=O)NCCCc2ccccc2)cn1 | 14.9% (inactive) | 3.19 |
| COCCNC(=O)CCCn1c(=O)c2ccccc2n(Cc2cccc([N+](=O)[O-])c2)c1=O | 5.52% (inactive) | 6.42 |
| S=C(c1ccc(-c2ccccc2)o1)N1CCCCC1 | 43.1% (inactive) | 35.3 |
| COc1cccc(C(=O)N2CCCC(CCC(=O)NCc3ccc(F)c(F)c3)C2)c1 (stereo not given) | -18.6% (inactive) | 0.91 |
| NS(=O)(=O)c1ccc(NC(=S)NC(=O)c2cccc(Br)c2)cc1 | 11% (inactive) | 20.3 |
| CCc1ccccc1NC(=O)c1cccs1 | 2.87% (inactive) | -2.72 |

| SMILES | inhibition [1] | inhibition (mutant strain inhibition) [%] |
| --- | --- | --- |
| Cc1ccc(NC(=S)N(CCCN2CCCC2)Cc2cccn2Cc2ccc(Cl)cc2)cc1 | 83.8% (active) | 31.5 |
| Cc1noc(C)c1CSCC(=O)Nc1nc2ccc(Oc3ccccc3)cc2s1 | 71.3% (active) | 34.8 |
| COc1ccc(NC(=O)C(Br)C(C)C)cc1 (stereo not given) | -7.51% (inactive) | 2.44 |
| Cc1ccc(SCCC(=O)OCC(=O)Nc2ncc(Cl)cc2Cl)cc1 | 2.29% (inactive) | 2.8 |
| C/C(N)=C(/C#N)C(=O)COC(=O)CNS(=O)(=O)c1ccc(C)cc1 | -9.23% (inactive) | 5.26 |
| Cc1cc(O)c(NC(=O)c2ccc(C)c([N+](=O)[O-])c2)cc1C | -6.28% (inactive) | -4.47 |
| O=C(CCN1C(=O)c2ccccc2C1=O)Nc1ccncc1 | 2.36% (inactive) | -2.76 |
| CN1CCN(CCNC(=O)Nc2ccc([N+](=O)[O-])cc2)CC1 | 22.2% (inactive) | 0.87 |
| CCOC(=O)c1cnc2[nH]c3ccccc3n2c1=O | 2.43% (inactive) | -12.9 |
| COc1ccc(NC(C)=O)cc1NC(=O)CN1CCN(c2ccccn2)CC1 | -13.6% (inactive) | -9.7 |
| Cc1ccc(S(=O)(=O)CCC(=O)OCc2ccccc2)cc1 | 0.5% (inactive) | 13.9 |
| Cc1cccc(C)c1OCC(O)CN1CCCCC1 (stereo not given) | -0.96% (inactive) | 0.39 |
| Clc1ccc(CSc2nnc(/C=C/c3ccccc3)o2)c(Cl)c1 | 38% (inactive) | 26.7 |
| Cc1cc(C)c(OCCN2CC(C)OC(C)C2)c(Br)c1 (stereo not given) | 21.8% (inactive) | 42.5 |
| c1cncc(-c2nnc3n2C2(CCCCC2)Cc2ccccc2-3)c1 | 11.9% (inactive) | 5.15 |
| FC(F)(F)c1cc(-c2cccs2)nc(NCc2ccco2)n1 | 6.76% (inactive) | 7.71 |
| CC(C)(CNC(=O)c1cc(=O)[nH]c2ccccc12)N1CCOCC1 | -13.2% (inactive) | -2.01 |
| CN1C(=O)C(CC(=O)Nc2ccccc2)S/C1=N/c1nccs1 (stereo not given) | -7.94% (inactive) | 3.24 |
| CC1(C)C=C2[C@H]3CC[C@@H]4[C@@]5(C)CCC(=O)C(C)(C)[C@@H]5CC[C@@]4(C)[C@]3(C)CC[C@@]2(C(=O)O)CC1 | 59.1% (active) | -18.6 |
| O=C(COc1ccc(S(=O)(=O)N2CCCCC2)cc1)NCc1ccccn1 | 14.7% (inactive) | 2.79 |
| O=C(Nc1ccccc1C(=O)O)c1cc(S(=O)(=O)N2CCCCC2)cs1 | 1.49% (inactive) | -6 |
| CCC(C(=O)OCC(=O)Nc1c(Cl)cc(Cl)cc1Cl)c1ccccc1 (stereo not given) | 11.1% (inactive) | -9.47 |

| SMILES | inhibition [1] | inhibition (mutant strain inhibition) [%] |
| --- | --- | --- |
| CN(C)C(=O)c1nc2ccc(Cl)cn2c1CN1CCN(c2ncccn2)CC1 | -14.1% (inactive) | -9.73 |
| CC1CN(/C=C/C(=O)C(F)(F)F)CC(C)O1 (stereo not given) | -25.3% (inactive) | 4.39 |
| CN1CCNC(=O)C1CC(=O)NCCC1=CCCCC1 (stereo not given) | 13.1% (inactive) | 9.2 |
| CCCCN(CC)CCCNC(=O)c1ccc(CSc2nc3ccncc3[nH]2)cc1 | 7.78% (inactive) | 7.15 |
| CC1CCN(c2ccc([N+](=O)[O-])cc2C(N)=O)CC1 | 3.04% (inactive) | -16.1 |
| COc1ccc(NC(=S)NCCNC(C)=O)cc1 | 3.42% (inactive) | 8.02 |
| O=[N+]([O-])c1ccc(Oc2ccc(F)cc2Br)c2ccncc12 | 68.7% (active) | 58.1 |
| Cc1ccccc1NC(=O)c1ccccc1 | -1% (inactive) | -29.4 |
| FC(F)(F)c1cc(-c2ccco2)nc(NCc2ccc(Cl)cc2)n1 | 76.9% (active) | 17.2 |
| Cn1nnnc1NCc1ccc(Cl)c(Cl)c1 | -2% (inactive) | 14.5 |
| CCOCCCNC(=S)N1CCC(NC(=O)C2CCCCC2)CC1 | 6.14% (inactive) | 2.16 |
| CCN(c1ccc2c(c1)OCO2)S(=O)(=O)c1cc(Br)cc2c1N(C(=O)C1CC1)CC2 | 82.3% (active) | 13.7 |
| COCCNC(=O)c1ccc(-n2c(SCc3cccnc3)nc3ccccc3c2=O)cc1 | -8.55% (inactive) | -7.82 |
| Cc1noc(COc2ccccc2OCC(O)CNC(C)(C)C)n1 (stereo not given) | -1.99% (inactive) | -4.87 |
| CCCc1noc2c1/C(=N\O)CCC2 | -2.57% (inactive) | -4.14 |
| Fc1ccc(Cn2nnnc2C(c2cccs2)N2CCCCCC2)cc1 (stereo not given) | 62.9% (active) | 11.4 |
| CSCCC(=O)N1CCCC(CNC(=O)c2ccccc2Cl)C1 (stereo not given) | 0.33% (inactive) | -1.81 |
| CCC(=O)NC(=S)Nc1ccc(NC(=O)c2ccco2)c(Cl)c1 | 8.3% (inactive) | -0.75 |
| CC(=O)Nc1ccc(-c2csc(NC=C3C(=O)OC(C)(C)OC3=O)n2)cc1 | -0.59% (inactive) | 17.6 |
